# Laboratory results published in PubChem BioAssay AID504861 (Broad Institute, 2011).
# Screen size: about 1,200 compounds; about 290 (24%) were called active. Not shown: some 3% with an inconclusive outcome.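 Rule for the calls: active = compounds lowering cell viability signal with fitted half-maximal concentration at most ten times their highest tested concentration; inconclusive = flat fit with 30 to 70% signal loss, or poor fit; inactive = the rest.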 The list is a sample of the results. Entries with a potency or affinity are not part of this list.
# Test: HEK293T cell viability reduction, dose response, cytotoxicity control for LMP1 NF-kB inhibitor project, CellTiter-Glo luminescence, cherry-picks (AID 504861)
# Conditions: CellTiter-Glo ATP luminescence, 48 h; series mostly up to 26 µM; activity change, negative = cytotoxicity: at the top concentration
row,Compound,"activity change, negative = cytotoxicity"
1,O=C(Nc1cnc2ccccn2c1=O)c1ccc(Cl)cc1Cl,5.04% (inactive)
2,O=C1c2cccc3c(O)ccc(c23)C(=O)N1c1ccc(Cl)cc1,5.3% (inactive)
3,CC(=O)c1ccc(-n2nnnc2SCC(=O)N2CCc3ccccc3C2)cc1,-0.209% (inactive)
4,COc1cc(N)c(Cl)cc1C(=O)NC1CCN(Cc2ccccc2)CC1,-0.368% (inactive)
5,CCOc1ccc(NC(=O)c2cnsn2)cc1,10.2% (inactive)
6,COc1ccc(-n2c(C)c(C(C)=O)c3cc(O)ccc32)cc1,0.983% (inactive)
7,Clc1ccc(-n2nnnc2Sc2ncnc3sccc23)cc1,10.2% (inactive)
8,O=C(Nc1ccc(Cl)cc1)c1ccco1,-7.91% (inactive)
9,COc1cc2nc(NC(=O)c3ccco3)sc(=O)c2cc1OC,-2.86% (inactive)
10,COc1cccc(/C=C2\SC(=S)N(CCC(=O)NCCc3ccc(O)cc3)C2=O)c1,8.59% (inactive)
11,COc1ccc(NC(=O)Cn2nnc(C(=O)NCc3ccccc3)c2N)c(OC)c1,6.31% (inactive)
12,CNC(=O)C1=NCCCc2cc(OC)c(OC)cc21,-10.9% (inactive)
13,CCc1ccc(/C=C2\SC(=S)N(CCCC(=O)Nc3ccccn3)C2=O)cc1,2.77% (inactive)
14,COc1ccc(OC)c2[nH]c(=O)c(CCNC(=O)c3ccc(S(=O)(=O)N(C)C)cc3)cc12,5.95% (inactive)
15,O=C(NOCc1ccccc1)c1ccc(Cl)cc1Cl,2.96% (inactive)
16,CCOC(=O)c1nc(NCc2ccccc2F)c2ccccc2n1,-0.295% (inactive)
17,C/C(=N\NS(=O)(=O)c1ccc([N+](=O)[O-])cc1)c1cccs1,7.67% (inactive)

row,Compound,"activity change, negative = cytotoxicity"
1,CC1Cc2ccccc2N1c1ncnc(N)c1[N+](=O)[O-] (centres undefined),-12.3% (inactive)
2,O=C(/C=C/Nc1ccc(F)cc1Br)c1ccccc1,-5.49% (inactive)
3,COc1ccc(C(=O)Nc2nnc(SCC(=O)NC3CC3)s2)cc1,1.92% (inactive)
4,O=C(COc1ccc2ccccc2c1)NCCNC(=O)COc1ccc2ccccc2c1,-3.57% (inactive)
5,Cc1ccc(C(=O)CSc2nnnn2C(C)C)c(C)c1,7% (inactive)
6,O=C(Nc1nnc(-c2cccs2)o1)c1cccc(C(F)(F)F)c1,8.43% (inactive)
7,COc1ccc(C(=O)Nc2cccc(C(=O)N/N=C/c3ccc(OC)cc3OC)c2)cc1,9.7% (inactive)
8,COc1ccc(OCc2cccc(C(=O)Nn3cc([N+](=O)[O-])cn3)c2)cc1,9.18% (inactive)
9,Cc1ccc(C(=O)N2CCN(c3ccc(NC(=O)CSc4ccc(Cl)cc4)cc3)CC2)cc1,6.23% (inactive)
10,Cc1nnc(SCc2cnc(-c3ccc(C(C)C)cc3)s2)n1C,-3.15% (inactive)
11,Cc1cc(NC(=O)CSc2ccnc(=O)[nH]2)no1,19.6% (inactive)
12,O=C1OCCC1Sc1nnc(-c2ccc(Cl)cc2Cl)o1 (centres undefined),9.49% (inactive)
13,O=c1[nH]c(Nc2nc3ccccc3o2)nc2c1CCCC2,2.83% (inactive)
14,O=C(Nc1ccc(CN2CCOCC2)cc1)c1cc2ccccn2n1,-4.33% (inactive)
15,O=C(CC(c1ccc(F)cc1)c1ccco1)N1CCOCC1 (centres undefined),4.11% (inactive)
16,Clc1ccc(-c2ccnc(Oc3ccc4ccccc4c3)n2)cc1,2.96% (inactive)
17,CC(C)(C)c1cc(C(=O)NNC(=O)Nc2cccc(Cl)c2)n(Cc2ccccc2)n1,10.8% (inactive)
